# Experimental data taken from PubChem BioAssay (NCI).
# Compounds without any hit were thinned out: in the full panel of roughly 83,000, 20% have a hit.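 Compound tested at a single concentration for 48 hours in 96-well plates; a percent growth value below 10 was scored as active.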 A number with no mark means an inactive call. Calls of active or inactive are those of the source.
# Experiments:
# Test in all cases: NCI-60 one-dose screen, 48 h (100 = growth as untreated, 0 = no growth, -100 = all killed)
# Conditions in all cases: 10 µM unless noted
# NCI-H23 lung = system: NCI-H23 lung
# NCI-H226 lung = system: NCI-H226 lung
# NCI-H322M lung = system: NCI-H322M lung
# HOP-62 NSCLC = system: HOP-62 NSCLC
# NCI-H460 lung = system: NCI-H460 lung
# HOP-92 NSCLC = system: HOP-92 NSCLC
# NCI-H522 lung = system: NCI-H522 lung
# A549/ATCC NSCLC = system: A549/ATCC NSCLC
# 786-0 renal = system: 786-0 renal
# COLO 205 colon = system: COLO 205 colon
# DU-145 prostate = system: DU-145 prostate
# K-562 leukemia = system: K-562 leukemia
# MALME-3M melanoma = system: MALME-3M melanoma
# MDA-MB-231 breast = system: MDA-MB-231 breast
# RXF 393 renal = system: RXF 393 renal
# SF-268 CNS = system: SF-268 CNS
# SF-295 CNS = system: SF-295 CNS
# SF-539 CNS = system: SF-539 CNS
# UACC-257 melanoma = system: UACC-257 melanoma
# M14 melanoma = system: M14 melanoma
SMILES,growth (NCI-H23 lung),growth (NCI-H226 lung),growth (NCI-H322M lung),growth (HOP-62 NSCLC),growth (NCI-H460 lung),growth (HOP-92 NSCLC),growth (NCI-H522 lung),growth (A549/ATCC NSCLC),growth (786-0 renal),growth (COLO 205 colon),growth (DU-145 prostate),growth (K-562 leukemia),growth (MALME-3M melanoma),growth (MDA-MB-231 breast),growth (RXF 393 renal),growth (SF-268 CNS),growth (SF-295 CNS),growth (SF-539 CNS),growth (UACC-257 melanoma),growth (M14 melanoma)
O=C(Nc1cccc2[nH]c(C(F)(F)F)nc12)c1ccc(-n2cnnn2)cc1,82.1%,92.2%,107%,97.6%,81.9%,82.5%,57.3%,98.1%,106%,105%,102%,21.5%,84.5%,93.1%,96.1%,96%,92.5%,103%,107%,107%
COc1ccc(C(=O)c2sc3nc4c(c(-c5cccnc5)c3c2N)CCCC4)cc1OC,97.7%,86.3%,99.5%,80.7%,77.4%,-11.7% (active),83%,82.2%,87.5%,94.6%,91.4%,15.2%,83.5%,38.3%,51%,64.9%,93.2%,73.4%,98.3%,118%
CCCCCCN(CCCCCC)C(=N)c1ccnc2ccccc12,72.5%,89.2%,76%,100%,55.4%,57.5%,71.7%,78.4%,57%,-74.7% (active),85.1%,16.8%,76.2%,58.1%,70.3%,83.8%,,79.7%,69.9%,18.9%
Cc1cc(NS(=O)(=O)c2ccc(-c3cnc(C4CC4)o3)cc2)ccc1Cl,24.3%,58.4%,44.7%,34.1%,7.65% (active),60.7%,-11.7% (active),15.3%,33.7%,-13.7% (active),14.3%,10.2%,46.3%,33.9%,-10.7% (active),49.4%,1.8% (active),-28.6% (active),45%,4.78% (active)
COc1ccc(C(=O)COc2ccc(/C=C3\Oc4ccc(OC)cc4C3=O)cc2)cc1,100%,89.5%,100%,115%,124%,63.4%,-29.6% (active),105%,114%,128%,116%,16.8%,102%,89.7%,110%,121%,81.9%,104%,94%,110%
Cc1ccc(O)c(N2C(=NCc3ccco3)NS(=O)(=O)c3cnccc32)c1,95.2%,101%,114%,100%,104%,27.7%,93.3%,83.7%,105%,125%,118%,71.4%,107%,111%,57.9%,100%,0.898% (active),97.9%,124%,98.4%
CC(C)n1c(/C=C/[C@@H](O)C[C@@H](O)CC(=O)O)c(-c2ccc(F)cc2)c2ccccc21,38.4%,64.1%,43.7%,73.4%,32.5%,-29.1% (active),0.551% (active),61.3%,64%,75.4%,97.9%,66.4%,79.6%,15.7%,50.9%,43.6%,16.8%,83.5%,79.4%,55.5%
CCCCC/C(C=C(C#N)C#N)=C/c1ccccc1,68.9%,116%,102%,106%,37.4%,112%,-10.1% (active),61.6%,87%,86.5%,71.3%,42.2%,95.4%,77.7%,,81.7%,84.4%,92.3%,54%,73%
OCc1ccc(N2CCc3cccc(F)c3C2)cc1Cl,84.7% [0.1 µM],-6.37% [0.1 µM] (active),106% [0.1 µM],44.7% [0.1 µM],31% [0.1 µM],82.3% [0.1 µM],80.6% [0.1 µM],62.9% [0.1 µM],66.4% [0.1 µM],24.9% [0.1 µM],100% [0.1 µM],38.5% [0.1 µM],104% [0.1 µM],107% [0.1 µM],103% [0.1 µM],105% [0.1 µM],52.7% [0.1 µM],110% [0.1 µM],-14.3% [0.1 µM] (active),111% [0.1 µM]
O=C(COc1cccc(/C=C2\COc3ccc(Cl)cc3C2=O)c1)c1ccc(Cl)cc1,86.1%,88.1%,98.2%,73.7%,102%,66.3%,87.1%,100%,98%,116%,124%,13.1%,77.5%,67.8%,,94.4%,120%,87%,104%,82.4%
Cc1cc(C)nc(SC2=C(Nc3ccc(O)cc3)C(=O)N(Cc3ccccc3)C2=O)n1,98.8% [40 µM],89.7% [40 µM],108% [40 µM],100% [40 µM],85.3% [40 µM],38.1% [40 µM],78.3% [40 µM],63% [40 µM],97.6% [40 µM],108% [40 µM],96.8% [40 µM],78.1% [40 µM],102% [40 µM],80.7% [40 µM],29.3% [40 µM],74.6% [40 µM],94.8% [40 µM],94.2% [40 µM],88.1% [40 µM],105% [40 µM]
Cc1cc(C)nc(SC2=C(Nc3ccc(C)c(Cl)c3)C(=O)N(Cc3ccccc3)C2=O)n1,62.4% [30 µM],74.5% [30 µM],82% [30 µM],86.9% [30 µM],52.4% [30 µM],-4.65% [30 µM] (active),73.8% [30 µM],41.2% [30 µM],68.6% [30 µM],81.2% [30 µM],87.8% [30 µM],32.5% [30 µM],66.4% [30 µM],39.1% [30 µM],51.4% [30 µM],64.6% [30 µM],-3.52% [30 µM] (active),85.8% [30 µM],67.4% [30 µM],64% [30 µM]
C=C1c2nc3ccccc3n2C=C(c2ccc(OC)cc2)N1Cc1ccccc1,81.3%,102%,102%,136%,90.8%,95.9%,64.5%,96%,83.6%,92.8%,103%,73.5%,109%,100%,101%,89.2%,103%,115%,97.1%,98.1%
Cn1cccc1-c1nc2c3c(ccc2[nH]1)C(=O)c1ccccc1C3=O,85.3%,86.2%,81.8%,102%,87.2%,89%,73.6%,87.9%,103%,120%,101%,73.8%,90.5%,88.6%,93%,97.8%,97.9%,90.7%,94.3%,99.7%
OCC(O)c1nc2ccc3[nH]ncc3c2c2c1CCCC2 (configuration not stated),2.08% (active),-4.5% (active),8.59% (active),10.6%,5.14% (active),-10.3% (active),13.3%,6.34% (active),4.15% (active),1.61% (active),11.7%,37.2%,19%,1.65% (active),-58.4% (active),-3.77% (active),9.19% (active),-39.1% (active),10.2%,5.99% (active)
